{"source": "the supplement of paper PMC11417369", "note": "± gives the standard deviation of the averaged measurements. The full ranking holds about 25,000 sequences; the median of “ln(normalized median fluorescence intensity)” is about 7.9, and the highest 2% start at about 11. What follows is part of a selection rich in the highest values, with near analogues and random picks from the rest.", "data": [{"system": "PfAP2-I AP2 domain 3 (GST-tagged)", "assay": "gcPBM binding intensity (ln(normalized median fluorescence intensity)); higher = stronger DNA binding", "method_in_brief": "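GST-fused DNA-binding domains of P. falciparum, expressed in E. coli, were applied at about 25 μg on average for 1 h to an Agilent 4 × 180k array of primer-extended double-stranded 36-bp intergenic genomic probes and negative controls. Binding intensity is the highest Masliner-normalised natural-log median intensity across replicate spots of either probe orientation, measured with Alexa488 anti-GST antibody and a 488 nm scan.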", "values": [{"sequence": "ATATAATAAGGTTAAGCACACATATTACATATATAA [CACACA_site9110]", "gcPBM binding intensity (ln)": "8.35 ± 0.23"}, {"sequence": "ATATATATATATATTACACACTTTTTCTTTTTTTTT [CACACA_site2780]", "gcPBM binding intensity (ln)": "9.41 ± 0.35"}, {"sequence": "AAAATAAATAAATATACACACCATATATATATTTTT [CACACA_site5573]", "gcPBM binding intensity (ln)": "7.61 ± 0.39"}, {"sequence": "AATAACTATATATGTGTGCACAAAAATTTGACATAA", "gcPBM binding intensity (ln)": "10.7 ± 0.049"}, {"sequence": "TACACATAATATAATGCATGTGTGATGTATGTTTAA [TGCATGCA_site697]", "gcPBM binding intensity (ln)": "8.09 ± 0.66"}, {"sequence": "TATATTAATAAAGGTACTACACGGAAATGGAAATAT [XGTACX_site7760]", "gcPBM binding intensity (ln)": "8.58 ± 0.67"}, {"sequence": "AAAAATGAATTATTTTGTACATATATATATATATAT [XGTACX_site3410]", "gcPBM binding intensity (ln)": "9.48 ± 0.54"}, {"sequence": "CCATTATACACAATATGTACATATATATAATCATTT [XGTACX_site7942]", "gcPBM binding intensity (ln)": "8.04 ± 0.43"}, {"sequence": "AATTTTTAGAAGAACACACACATATATATTATGACC [CACACA_site246]", "gcPBM binding intensity (ln)": "7.75 ± 0.65"}, {"sequence": "ATAATAAAATAAATCACACATAATATAATGTAATAT [CACACA_site6144]", "gcPBM binding intensity (ln)": "7.54 ± 0.54"}, {"sequence": "TTGGGTGCATATATTTGTACACATTATTTCTATTTT [XGTACX_site3688]", "gcPBM binding intensity (ln)": "11.2 ± 0.85"}, {"sequence": "TAGGGATTATACCACACACACATACACATAAATATA [CACACA_site3178]", "gcPBM binding intensity (ln)": "7.86 ± 0.32"}, {"sequence": "TAAATATAAAAATGCACACACACAAAAAAAAAAAAA [CACACA_site895]", "gcPBM binding intensity (ln)": "8.88 ± 0.085"}, {"sequence": "TTTGGGTATACACATACATGCATGTCCTTATATATA [TGCATGCA_site84]", "gcPBM binding intensity (ln)": "7.86 ± 0.63"}, {"sequence": "GCTTCTTAATATCATACACACATAGATATATTTATA [CACACA_site5676]", "gcPBM binding intensity (ln)": "8.11 ± 0.58"}, {"sequence": "TACAAATATATAAAATGTACATATATATACATATTA [XGTACX_site3029]", "gcPBM binding intensity (ln)": "7.46 ± 0.27"}, {"sequence": "TAACTTAATATTAATGCACACAATTTATATATATAT [CACACA_site3903]", "gcPBM binding intensity (ln)": "11.3 ± 0.38"}, {"sequence": "AATATTTTAATGCACACACACAAAAAAAAAAAAAAA [CACACA_site7374]", "gcPBM binding intensity (ln)": "11.5 ± 0.73"}, {"sequence": "TATGAATGTATATGTTGTACATATAAATATTTATAT [XGTACX_site1146]", "gcPBM binding intensity (ln)": "7.72 ± 0.34"}, {"sequence": "TAATAACTACAAAAAAAAAAGAAAAATAGAAAAAGG [CACACA_negctrl_site1102]", "gcPBM binding intensity (ln)": "7.75 ± 0.67"}, {"sequence": "AATATATAAATTAATACATGCACATATAGAAAGGGA [TGCATGCA_site472]", "gcPBM binding intensity (ln)": "8.7 ± 0.52"}, {"sequence": "TTAAAAGAATATAATGCACACATTATTTTATTTTAT [CACACA_site3772]", "gcPBM binding intensity (ln)": "10.9 ± 0.73"}, {"sequence": "TTATATGCATAAAAAGGTACACATATATAAATAAAT [XGTACX_site6894]", "gcPBM binding intensity (ln)": "8.23 ± 0.4"}, {"sequence": "AGGTGCAAAAATAAAACATGCAAAAATAAAAATGAA [TGCATGCA_site502]", "gcPBM binding intensity (ln)": "10.9 ± 0.65"}, {"sequence": "TATATATATATATATGTGCACTGAAAGAATTATACA [GTGCAC_site9586]", "gcPBM binding intensity (ln)": "10.7 ± 0.13"}, {"sequence": "CACATACACATACAAACACACATTATGTATATATAT [CACACA_site1599]", "gcPBM binding intensity (ln)": "8.16 ± 0.84"}, {"sequence": "TTTGAAATATATTTAGTGCATATATATTGATTATAA [GTGCAC_site9604]", "gcPBM binding intensity (ln)": "10.4 ± 0.34"}, {"sequence": "CAAAAAACAACAGATCGTACAAAATATTATATATAT [XGTACX_site2285]", "gcPBM binding intensity (ln)": "8.12 ± 0.67"}, {"sequence": "ACCCATTTTAATTTAGTGCACATTTTACCTTTATAC", "gcPBM binding intensity (ln)": "11.4 ± 0.35"}, {"sequence": "AATTATATAAGCCACGCATGTGTGCATAAAAATACA [TGCATGCA_site114]", "gcPBM binding intensity (ln)": "11.1 ± 0.34"}, {"sequence": "AAGTATTTTTTTACATGTACATATATATATATATAT [XGTACX_site5065]", "gcPBM binding intensity (ln)": "9.4 ± 0.56"}, {"sequence": "TTTTATTTCTTTGCACCATTTTAAATACAAACAAAT [CACACA_negctrl_site1553]", "gcPBM binding intensity (ln)": "11.1 ± 0.79"}, {"sequence": "AATAGTCGTGTGCATACACACCTTAACTATAATATA [CACACA_site6636]", "gcPBM binding intensity (ln)": "8.83 ± 0.2"}, {"sequence": "ATATGATCATAAAACACACACACAAAAAAAAAAAAA [CACACA_site1806]", "gcPBM binding intensity (ln)": "7.95 ± 0.75"}, {"sequence": "AAATACTGATTTGGTTGTACATGTGCACTATATAAC [XGTACX_site3795]", "gcPBM binding intensity (ln)": "11.3 ± 0.56"}, {"sequence": "TATATGTTTTATAGTACACACATAAATGGACATACT [CACACA_site2191]", "gcPBM binding intensity (ln)": "7.83 ± 0.33"}, {"sequence": "ATACAATTTATTTTAACACACGAATGAATTGATTAT [CACACA_site4160]", "gcPBM binding intensity (ln)": "7.76 ± 0.63"}, {"sequence": "CTTGAAAAAATAAAAACACACAATGTGTTTTTGAAT [CACACA_site3283]", "gcPBM binding intensity (ln)": "7.42 ± 0.68"}, {"sequence": "TGAAAAATATAAGGTTGTACTTACATCGGGAATAAT [XGTACX_site4701]", "gcPBM binding intensity (ln)": "8.05 ± 0.55"}, {"sequence": "TATATATTCATGTGTACACACAAAAAAAAATAAAGT [CACACA_site2207]", "gcPBM binding intensity (ln)": "8.41 ± 0.65"}, {"sequence": "TAAATTAATACCTATGCACACATTTTTTTTTTTAAA [CACACA_site1238]", "gcPBM binding intensity (ln)": "8.32 ± 0.47"}, {"sequence": "AAATTTATATAATATTGTACATTAAAAATTATATAT [XGTACX_site8009]", "gcPBM binding intensity (ln)": "7.73 ± 0.3"}, {"sequence": "ACCCATTTGATAATAATGCACACCACATATATTTAT [CACACA_site3061]", "gcPBM binding intensity (ln)": "11 ± 0.63"}, {"sequence": "GTTGAAAAAAAAAATGCACACGCATACATATAATAT [CACACA_site8117]", "gcPBM binding intensity (ln)": "8.71 ± 0.29"}, {"sequence": "TATTATAATAAAATATGTACACACATACACACATAT [XGTACX_site2360]", "gcPBM binding intensity (ln)": "7.98 ± 0.41"}, {"sequence": "TTTATTTTCATATGAACACACATATAAATATTATAA [CACACA_site7172]", "gcPBM binding intensity (ln)": "7.87 ± 0.41"}, {"sequence": "TTTAGCACAAACAAAAAAAAAATAGAAAAAAATATA [CACACA_negctrl_site1772]", "gcPBM binding intensity (ln)": "7.59 ± 0.61"}, {"sequence": "CGTATATCACCAACTAGTACATATAAATAAATAAAT [XGTACX_site8837]", "gcPBM binding intensity (ln)": "7.92 ± 0.5"}, {"sequence": "ACATAATATACTATTGTGCACATATATATATATATA [GTGCAC_site9761]", "gcPBM binding intensity (ln)": "10.88 ± 0.085"}, {"sequence": "AAATAAAGAATATAAATACACACTTAAATATATATT [CACACA_site4007]", "gcPBM binding intensity (ln)": "7.58 ± 0.61"}, {"sequence": "ACGCAATATTAACAAGTGCATTATAACACATAACAT", "gcPBM binding intensity (ln)": "11.3 ± 0.61"}, {"sequence": "TGATTCTAACTTATGGTGCAACATTATGGACACCGT", "gcPBM binding intensity (ln)": "10.3 ± 0.35"}, {"sequence": "GCATATATGGATATATAGGTATATATAAATGCAATA [GTGCAC_negctrl_site24]", "gcPBM binding intensity (ln)": "7.82 ± 0.71"}, {"sequence": "TTTATTTTTATTTTTGTGCACGGGATTAAATAAAAG [GTGCAC_site9842]", "gcPBM binding intensity (ln)": "11.22 ± 0.092"}, {"sequence": "CTAGGTATGCTTTAAACATGCAAAAATACAAATTAC [TGCATGCA_site239]", "gcPBM binding intensity (ln)": "7.97 ± 0.76"}, {"sequence": "TTGTTTTCTTTTTCTTTTCTTTTTCTTTTTTCTTTT [GTGCAC_negctrl_site629]", "gcPBM binding intensity (ln)": "7.55 ± 0.73"}, {"sequence": "TTTATATTATTATATCTTATTAATTATTTATCATTT [TGCATGCA_negctrl_site73]", "gcPBM binding intensity (ln)": "7.28 ± 0.58"}]}]}
